# In PubChem BioAssay:
# Calls of active or inactive are those of the source.
# Experiments:
# [1] = small molecules captured by biotinylated probe aFSTL3 – biochemical, small-molecule microarray, fluorescence 635/667, stem cell growth factor project, primary screen (AID 1064); conditions: higher = more signal;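 note: measures binding of the biotinylated anti-FSTL3 antibody to printed compounds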
# [2] = binders from COS7 lysate, DM2A8 probe, primary screen, torsin A project, cell lysate, small-molecule microarray, fluorescence 635/667 (AID 1065); conditions: higher = more signal, COS7 lysate expressing mutant human TOR1A
# [3] = small molecules captured by biotinylated probe aFGF2 – biochemical, small-molecule microarray, fluorescence 635/667, stem cell growth factor project, primary screen (AID 1067); conditions: higher = more signal;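 note: measures binding of biotinylated aFGF2 protein to printed compounds on slides; z-score merges feature fluorescence and signal-to-noise across triplicate slides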
# [4] = small molecules captured by biotinylated probe aFGF10 – biochemical, small-molecule microarray, fluorescence 635/667, stem cell growth factor project, primary screen (AID 1071); conditions: higher = more signal;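 note: score merges 667 nm spot intensity and signal to noise from triplicate slides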
# [5] = target: Neurogenic locus notch homolog protein 2 (Homo sapiens) (UniProt Q04721); assay: small molecules binding Notch2 protein – biochemical, small-molecule microarray, 635 nm fluorescence, stem cell growth factors, primary screen (AID 1073); conditions: higher = more signal
# [6] = target: Pro-neuregulin-1, membrane-bound isoform (Homo sapiens) (UniProt Q02297); assay: small molecules binding neuregulin-1 protein – biochemical, small-molecule microarray, fluorescence 635/667, psychiatric disease protein project, primary screen (AID 1075); conditions: NRG1 binding, 635 nm fluorescence, higher = more signal;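 note: score combines 667 nm spot fluorescence with signal to noise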
# [7] = system: Neuregulin-1 EGF-like domain; assay: small molecules binding NRG1 EGF domain – biochemical, small-molecule microarray, 635 nm fluorescence, primary screen (AID 1081); conditions: higher = more signal;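 note: binding of the protein to compounds printed on small-molecule microarray slides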
# [8] = FRG1 expression reporter modulators in myotubes – cell-based, C2C12 myotubes, firefly/Renilla luciferase, luminescence, FRG1 inhibition for FSHD, primary screen (AID 1084); conditions: FRG1 promoter luciferase, higher = more signal, called active from +8 up or from −8 down
# [9] = small molecules captured by biotinylated probe aFST – biochemical, small-molecule microarray, fluorescence 635/667, stem cell growth factor project, primary screen (AID 1086); conditions: higher = more signal;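 note: score merges 667 nm fluorescence with signal-to-noise of each printed compound spot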
# [10] = binders of probe aHhip on microarray, primary screen, stem cell growth factor project, biochemical, small-molecule microarray, fluorescence 635/667 (AID 1087); conditions: higher = more signal;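 note: score merges spot fluorescence at 667nm with spot signal to noise ratio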
# Chain of Neurogenic locus notch homolog protein 2 (Homo sapiens) (Q04721 whole entry, looked up, canonical isoform): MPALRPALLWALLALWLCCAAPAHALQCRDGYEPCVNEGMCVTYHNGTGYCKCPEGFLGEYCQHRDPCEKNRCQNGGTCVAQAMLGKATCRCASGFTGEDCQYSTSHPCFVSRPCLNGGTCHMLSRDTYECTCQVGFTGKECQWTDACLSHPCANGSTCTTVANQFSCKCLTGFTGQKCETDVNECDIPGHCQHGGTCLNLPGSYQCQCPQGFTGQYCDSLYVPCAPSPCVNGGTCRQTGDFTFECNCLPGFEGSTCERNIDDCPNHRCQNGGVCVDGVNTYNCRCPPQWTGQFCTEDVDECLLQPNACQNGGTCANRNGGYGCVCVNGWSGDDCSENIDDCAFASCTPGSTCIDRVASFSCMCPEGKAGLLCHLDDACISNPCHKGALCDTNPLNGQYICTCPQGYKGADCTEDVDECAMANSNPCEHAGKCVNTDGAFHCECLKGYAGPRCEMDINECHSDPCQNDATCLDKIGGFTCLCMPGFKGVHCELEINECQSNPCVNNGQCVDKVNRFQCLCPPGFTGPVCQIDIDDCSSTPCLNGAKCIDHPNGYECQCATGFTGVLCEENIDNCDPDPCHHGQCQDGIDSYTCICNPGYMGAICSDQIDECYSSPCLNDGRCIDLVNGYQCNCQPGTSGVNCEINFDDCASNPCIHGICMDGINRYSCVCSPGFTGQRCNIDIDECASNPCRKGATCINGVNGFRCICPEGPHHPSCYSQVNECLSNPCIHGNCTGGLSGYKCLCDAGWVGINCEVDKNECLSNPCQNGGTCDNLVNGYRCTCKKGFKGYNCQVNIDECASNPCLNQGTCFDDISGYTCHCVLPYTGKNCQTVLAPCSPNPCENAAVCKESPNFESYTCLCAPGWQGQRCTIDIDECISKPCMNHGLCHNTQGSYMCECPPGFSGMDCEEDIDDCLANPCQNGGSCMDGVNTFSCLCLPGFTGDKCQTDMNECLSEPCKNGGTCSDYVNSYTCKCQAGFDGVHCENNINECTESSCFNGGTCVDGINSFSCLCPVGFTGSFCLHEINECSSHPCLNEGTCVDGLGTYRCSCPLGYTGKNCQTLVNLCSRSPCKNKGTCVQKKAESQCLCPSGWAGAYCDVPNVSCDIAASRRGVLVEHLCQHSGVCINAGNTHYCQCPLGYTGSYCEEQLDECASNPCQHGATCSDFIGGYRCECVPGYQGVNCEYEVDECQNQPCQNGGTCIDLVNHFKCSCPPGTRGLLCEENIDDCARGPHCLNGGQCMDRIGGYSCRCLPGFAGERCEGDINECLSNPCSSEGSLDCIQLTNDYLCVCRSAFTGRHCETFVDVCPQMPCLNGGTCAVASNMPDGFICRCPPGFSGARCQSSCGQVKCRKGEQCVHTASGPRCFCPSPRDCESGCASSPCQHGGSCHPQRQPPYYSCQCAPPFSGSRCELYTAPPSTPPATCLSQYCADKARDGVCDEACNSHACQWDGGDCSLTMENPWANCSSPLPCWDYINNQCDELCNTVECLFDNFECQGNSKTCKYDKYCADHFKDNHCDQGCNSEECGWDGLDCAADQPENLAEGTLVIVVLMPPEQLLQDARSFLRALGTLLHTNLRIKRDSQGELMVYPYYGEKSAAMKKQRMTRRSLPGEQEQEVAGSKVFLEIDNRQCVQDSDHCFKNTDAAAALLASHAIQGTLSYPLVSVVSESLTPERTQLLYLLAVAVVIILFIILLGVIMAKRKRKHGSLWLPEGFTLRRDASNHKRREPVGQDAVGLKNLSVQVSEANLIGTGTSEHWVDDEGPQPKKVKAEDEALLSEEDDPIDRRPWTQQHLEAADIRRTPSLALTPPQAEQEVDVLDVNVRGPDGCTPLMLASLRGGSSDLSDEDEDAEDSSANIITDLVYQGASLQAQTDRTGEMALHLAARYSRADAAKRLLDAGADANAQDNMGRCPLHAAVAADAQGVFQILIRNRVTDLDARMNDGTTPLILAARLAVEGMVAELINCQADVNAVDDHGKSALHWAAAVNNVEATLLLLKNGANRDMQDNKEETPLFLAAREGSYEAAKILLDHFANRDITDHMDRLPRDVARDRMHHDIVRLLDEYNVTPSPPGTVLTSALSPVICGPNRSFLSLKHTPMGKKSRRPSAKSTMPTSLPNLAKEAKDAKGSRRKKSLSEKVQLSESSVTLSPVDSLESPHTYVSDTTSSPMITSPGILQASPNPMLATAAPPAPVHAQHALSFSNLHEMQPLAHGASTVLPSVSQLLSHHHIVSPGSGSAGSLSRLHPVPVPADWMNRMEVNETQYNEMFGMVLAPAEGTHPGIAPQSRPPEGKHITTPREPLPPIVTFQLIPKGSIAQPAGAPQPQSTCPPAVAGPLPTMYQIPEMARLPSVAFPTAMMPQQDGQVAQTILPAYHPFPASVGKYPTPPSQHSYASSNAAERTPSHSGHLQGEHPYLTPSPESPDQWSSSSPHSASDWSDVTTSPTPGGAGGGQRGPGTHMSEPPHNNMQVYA
# Chain of Pro-neuregulin-1, membrane-bound isoform (Homo sapiens) (Q02297 whole entry, looked up, the tested form may be a part, canonical isoform): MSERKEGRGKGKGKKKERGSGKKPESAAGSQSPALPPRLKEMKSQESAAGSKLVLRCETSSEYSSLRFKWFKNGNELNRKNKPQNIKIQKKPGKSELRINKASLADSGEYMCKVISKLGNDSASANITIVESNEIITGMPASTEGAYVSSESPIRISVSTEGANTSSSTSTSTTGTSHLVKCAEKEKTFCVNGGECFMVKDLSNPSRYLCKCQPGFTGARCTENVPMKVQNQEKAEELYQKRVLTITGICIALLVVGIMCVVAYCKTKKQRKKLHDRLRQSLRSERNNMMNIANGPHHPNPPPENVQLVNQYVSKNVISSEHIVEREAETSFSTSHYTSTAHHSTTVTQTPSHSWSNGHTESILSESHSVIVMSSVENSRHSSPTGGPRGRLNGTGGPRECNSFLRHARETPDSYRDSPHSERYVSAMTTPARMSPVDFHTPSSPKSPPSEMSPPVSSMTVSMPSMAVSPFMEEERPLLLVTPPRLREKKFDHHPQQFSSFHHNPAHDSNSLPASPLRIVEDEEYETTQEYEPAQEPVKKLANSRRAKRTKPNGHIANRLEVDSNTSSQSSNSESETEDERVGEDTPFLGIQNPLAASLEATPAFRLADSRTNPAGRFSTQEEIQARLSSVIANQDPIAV
SMILES,composite z-score [1],composite z-score [2],composite z-score [3],composite z-score [4],composite z-score [5],composite z-score [6],composite z-score [7],z-score [8],composite z-score [9],composite z-score [10]
C[N+](C)(C)CCCC[C@@H]1NC(=O)[C@H]2C[C@@H](C(=O)O)[C@@H](c3ccc(O)cc3)N2C1=O,0.348,0.211,-0.133,-0.0114,0.288,0.45,1.3,4.06 (inactive),-0.166,-0.199
O=C1O[C@H](c2ccccc2)[C@H](c2ccccc2)N2[C@H]1[C@@H](C(=O)O)[C@]1(C(=O)Nc3ccc(C#CC4(O)CCCCCC4)cc31)[C@H]2c1ccccc1OCCO,-0.304,1.43,0.0322,0.85,1.11,0.278,1.19,-0.283 (inactive),0.39,0.781
C=CCN1C(=O)[C@]2(O[C@H](CCO)[C@@H]([Si](C)(C)c3ccc(OC)cc3)[C@@H]2C)c2cc(N3C(=O)c4ccccc4Oc4ccccc43)ccc21,-0.086,-0.203,-0.0392,0.56,0.0699,0.967,1.03,-1.5 (inactive),0.0141,-0.236
Cc1ccc(S[C@]2(C(=O)NCC(C)C)CC(=O)N(C(C)C)[C@@H]2c2ccc(CO)cc2I)cc1,1.12,1.39,0.0519,-0.41,-0.365,1.18,-0.569,-0.999 (inactive),0.161,0.0327
COC(=O)C(CC#Cc1ccc2c(c1)[C@]1(C(=O)N2)[C@H](c2ccccc2OCCO)N2[C@H](c3ccccc3)[C@H](c3ccccc3)OC(=O)[C@H]2[C@@H]1C(=O)N1CCN(c2ncccn2)CC1)C(=O)OC,-0.35,0.474,-0.0937,0.431,0.852,1.31,1.13,-1.46 (inactive),0.255,-0.11
COCCCNC(=O)[C@@]1(c2ccc([N+](=O)[O-])cc2)CC(=O)N(C2CCCCC2)[C@@H]1c1ccc(CO)cc1I,0.234,1.2,0.0247,0.0624,-0.161,0.944,1.31,-1.27 (inactive),-0.0119,0.259
C=CCOC(=O)[C@H]1[C@@H]2C(=O)O[C@@H](c3ccccc3)[C@@H](c3ccccc3)N2[C@@H](c2ccc(OCCOC(=O)[C@@H]3C[C@@H]4C(=O)N[C@@H](Cc5ccccc5)C(=O)N4[C@@H]3c3ccc(O)cc3)cc2)[C@]12C(=O)Nc1ccc(I)cc12,1.36,0.0366,-0.0861,0.449,0.437,0.422,1.08,1.3 (inactive),0.258,-0.0645
O=C1OC[C@@H](c2ccccc2)n2cc(/C=C/c3ccccc3)cc21,0.0087,-0.382,-0.178,-0.162,-0.924,0.895,0.132,-0.144 (inactive),-0.503,-0.306
CCOC(=O)C[C@H]1[C@H](OC(=O)c2cc3ccccc3oc2=O)[C@@H](NC(=O)Cc2ccc(OC)cc2)c2cc(OCCCO)ccc2N1C(=O)Cc1ccc(OC)cc1,-0.545,0.58,-0.125,0.527,0.791,0.185,0.507,-1.39 (inactive),1.43,-0.179
COc1ccc([Si](C)(C)[C@H]2[C@H](CCO)O[C@@]3(C(=O)N(Cc4ccccc4)c4ccc(NC(=O)[C@H](C)O)cc43)[C@@H]2C)cc1,-0.0382,0.394,-0.0653,1.12,0.855,0.638,1.18,-3.18 (inactive),0.239,0.126
C=C(COC)/C(=C/C[C@@H](OC(C)=O)c1cccc(OCCO)c1)c1cnc2ccccc2c1,0.305,-0.116,-0.076,0.826,1.63,0.679,1.18,3.42 (inactive),0.134,-0.214
COC(=O)[C@@]1(Cc2ccc(F)cc2)[C@H]2c3cc(C(=O)N4CCCC4)n(CCSCCO)c3C[C@H]2CN1C(=O)c1ccccc1,0.349,-0.366,0.157,0.359,1.53,1.82,1.32,-0.0476 (inactive),1.21,-0.174
COc1ccc([Si](C)(C)[C@@H]2[C@@H](CC(=O)N(CCO)Cc3ccccc3)O[C@]3(C(=O)N(Cc4cccc(I)c4)c4ccccc43)[C@H]2C)cc1,2.68,1.17,-0.0422,0.396,0.779,0.496,1.13,-0.939 (inactive),0.42,0.572
CCOC(=O)C1=CC[C@@H](c2ccccc2)N(S(=O)(=O)c2ccc(C)cc2)[C@@H]1C#N,-0.182,-0.0258,0.0056,0.388,1.25,1.11,1.05,-0.823 (inactive),0.158,0.0505
CC[C@@H]1C=C(C(=O)O)[C@H](c2cccc(Cl)c2)N1S(=O)(=O)c1ccc(C)cc1,0.0801,0.969,0.0263,0.516,1.36,1.27,0.855,-1.53 (inactive),0.177,0.0424
[N-]=[N+]=NCc1ccccc1[C@H]1OC(c2ccc(OCCCO)cc2)=N[C@@]1(Cc1ccccc1N=[N+]=[N-])C(=O)N1CCOCC1,0.439,-0.154,0.156,0.383,1.55,1.96,1.21,-1.31 (inactive),1.07,-0.0994

SMILES,composite z-score [1],composite z-score [2],composite z-score [3],composite z-score [4],composite z-score [5],composite z-score [6],composite z-score [7],z-score [8],composite z-score [9],composite z-score [10]
O=C1OCCC/C=C\[C@H]2OC34C=CCN(Cc5ccccc5)C(=O)[C@H]3N(CCO)C(=O)[C@@H]4C12 (stereo not given in full),0.166,1.08,-0.226,0.866,0.479,1.79,1.53,0.0936 (inactive),-0.342,-0.0994
CCCN1C(=O)[C@@]2(c3ccc([N+](=O)[O-])cc3)CC(=O)N(C3CCCCC3)[C@@H]2c2ccc(CO)cc21,-0.439,-0.768,-0.0131,-0.201,-0.553,-0.154,1.23,0.693 (inactive),-0.479,0.137
CCN1C(=O)C2CC(=O)C3C(CN(S(=O)(=O)c4ccc(C)cc4)C3c3ccc(C)cc3)C2C1=O (stereo not given),0.584,0.122,0.0174,0.183,0.308,1.61,1.18,-0.812 (inactive),0.292,0.0053
CCOC(=O)C1=CCC(c2cccn2C(=O)OC(C)(C)C)N(S(=O)(=O)c2ccc(C)cc2)C1 (stereo not given),1.3,0.42,0.0267,0.243,0.884,1.7,1.18,-2.99 (inactive),0.67,1.07
COC(=O)C[C@H]1O[C@]2(C(=O)N(C)c3ccccc32)[C@@H](C)[C@@H]1[Si](C)(C)c1ccccc1,-0.486,0.0686,-0.0767,0.351,0.731,0.033,0.854,-2.11 (inactive),0.333,0.357
Cc1c(NC(=O)/C(C#N)=C/C=C/c2ccc([N+](=O)[O-])cc2)c(=O)n(-c2ccccc2)n1C,-0.309,0.129,-0.0718,0.906,1.63,1.65,1.25,3.34 (inactive),0.854,-0.0867
[N-]=[N+]=NCc1ccccc1[C@H]1OC(c2ccc(OCCCO)cc2)=N[C@@]1(Cc1ccccc1N=[N+]=[N-])C(N)=O,0.0097,0.998,0.05,0.995,1.54,1.7,1.11,4.46 (inactive),1.76,-0.156
COc1ccc(C(O)C2C=CC3C(=O)N(C)C(=O)C3N2Nc2ccccc2)cc1 (stereo not given),0.402,0.467,0.042,0.701,1.7,2.03,1.27,1.71 (inactive),0.791,-0.271
COc1c(C)cc(-c2cc3c(c(CCc4ccccc4)n2)[Si](C(C)C)(C(C)C)O[C@H]3c2ccccc2)cc1C,-0.473,-0.0939,-0.166,-0.0024,-0.0773,-0.133,-0.0748,-0.278 (inactive),0.125,-0.0296
COCCCNC(=O)[C@]1(Cc2ccccc2CN=[N+]=[N-])N=C(c2ccc(OCCCO)cc2)O[C@@H]1c1ccccc1N=[N+]=[N-],1.19,0.694,0.359,0.425,1.43,0.527,1.11,-0.881 (inactive),0.762,0.0623
C=C(C(=O)CC[C@@H](OC(=O)c1ccccc1-c1ccccc1C(=O)O)c1ccc(OCCO)cc1)C(C)C,-0.49,0.235,0.0129,1.11,0.52,0.551,0.512,2.12 (inactive),0.136,0.245
COc1ccc(CCNC(=O)[C@@H]2c3ccccc3C(=O)N(C(C)C)[C@H]2c2ccc(CO)cc2)cc1,1.42,-0.489,-0.142,-0.92,-1.48,0.0203,0.209,-1.15 (inactive),-0.36,-0.379
COC(=O)[C@@]1(Cc2ccccc2)[C@H]2c3cc(C(=O)N(C)C)n(Cc4ccc(Cl)c(C(F)(F)F)c4)c3C[C@H]2CN1C(=O)c1ccccc1,0.0539,0.277,0.372,1.09,1.61,1.35,1.18,-3.33 (inactive),1.51,0.26
COc1ccc(NN2C(C(O)c3ccc(F)cc3)C=CC3C(=O)N(C4CCCCC4)C(=O)C32)cc1 (stereo not given),0.443,0.0876,0.133,0.686,1.59,1.52,1.22,1.78 (inactive),0.688,-0.0618
O=C1C[C@@](C(=O)NCC(F)(F)F)(c2ccc([N+](=O)[O-])cc2)[C@@H](c2ccc(CO)cc2I)N1CC12CC3CC(CC(C3)C1)C2,-0.405,-0.0271,-0.106,0.121,0.729,1.01,1.23,-2.99 (inactive),1.08,-0.239
COCCOC(=O)N1C(=O)[C@@]2(c3cc(C#CCNC(N)=O)ccc31)[C@H](C(=O)Nc1nc3ccccc3s1)[C@H]1C(=O)O[C@H](c3ccccc3)[C@H](c3ccccc3)N1[C@@H]2c1ccc(O)cc1,-0.145,0.215,-0.0284,0.46,0.968,0.882,0.595,0.709 (inactive),0.501,0.0373
